Measured values taken from PubChem BioAssay (EPA / NIEHS).
Where “and” joins values, the source holds several entries; their conditions need not be identical. Identical values can stand only once. Inconclusive results are not listed. A structure can be active in one record and inactive in another. Calls of active or inactive are those of the source. Rule for the calls, unless noted: active = hit-call score of the fitted dose curve at least 0.9, where 1 is the maximum; inactive = score below 0.9.

How the values were obtained:
[1] = BSK_BT_PBMCCytotoxicity: PBMC Cytotoxicity Assessment in the BioMAP Diversity Plus: BT Assay (AID 2284225); details: primary human B cells with PBMC;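 note: PBMC viability measured by Alamar Blue dye reduction fluorescence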
Summary of the method: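 Viability by Alamar Blue reduction (6 h, ex/em 546/580 nm) after 90 h culture of SEB/TSST-1-activated PBMC (20 ng/mL each) given compound 1 h before activation. DMSO served as baseline for curve fitting.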

[2] = BSK_BT_Bcell_Proliferation: Viability Assessment in the BioMAP Diversity Plus: BT Assay for B cell Proliferation (AID 2284227); details: primary human B cells with PBMC
Summary of the method: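 SRB-based protein staining (0.1% SRB after 10% TCA fixation, 560 nm) quantifies proliferation in human B cells co-cultured with PBMC, 72 h post-dosing, with signal gain scored relative to DMSO negative control.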

[3] = read-out: Interleukin 6 (IL6), IL6 (gene 3569); assay: BSK_BT_xIL6: BioMAP Diversity Plus: BT Assay for Interleukin 6 (IL6) Biomarker Activity (AID 2284228); details: primary human B cells with PBMC
Summary of the method: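 Readout: secreted IL-6 via Luminex xMAP multiplex, 24 h post-dosing. System: primary human B cells co-cultured with PBMC. Signal change scored relative to DMSO vehicle, positive fitting direction.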

[4] = read-out: Interleukin 17A (IL17A), IL17A (gene 3605); assay: BSK_BT_xIL17A: BioMAP Diversity Plus: BT Assay for Interleukin 17A (IL17A) Biomarker Activity (AID 2284229); details: primary human B cells with PBMC
Summary of the method: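 Luminex xMAP readout of secreted IL-17A; human B cell + PBMC co-culture; 24 h post-dose; positive-direction fit vs DMSO negative control.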

[5] = read-out: Tumor necrosis factor (Homo sapiens) (UniProt P01375); assay: BSK_BT_xTNFa: BioMAP Diversity Plus: BT Assay for Tumor necrosis factor alpha (TNF-alpha) Biomarker Activity (AID 2284230); details: primary human B cells with PBMC
Summary of the method: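 Compounds were added to a B cell plus PBMC co-culture, and after 24 h secreted TNF-alpha was quantified with Luminex xMAP technology, with responses fitted upward from the DMSO control.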

[6] = read-out: Vascular cell adhesion molecule 1 (VCAM1), VCAM1 (gene 7412); assay: BSK_MyoF_VCAM1: BioMAP Diversity Plus: MyoF Assay for Vascular cell adhesion molecule 1 (VCAM1) Biomarker Activity (AID 2284231); details: primary human lung fibroblasts
Summary of the method: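 MyoF system, lung fibroblasts; 24 h post-dose; VCAM-1 by ELISA; gain-of-signal fit vs DMSO baseline.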

[7] = read-out: Collagen I, COL1A1 (gene 1277); assay: BSK_MyoF_CollagenI: BioMAP Diversity Plus: MyoF Assay for Collagen I Biomarker Activity (AID 2284238); details: primary human lung fibroblasts
Summary of the method: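 ELISA readout of Collagen I after 24 h chemical treatment of primary human lung fibroblast cultures; gain of signal scored relative to DMSO vehicle baseline.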

[8] = read-out: Collagen III, COL3A1 (gene 1281); assay: BSK_MyoF_CollagenIII: BioMAP Diversity Plus: MyoF Assay for Collagen III Biomarker Activity (AID 2284239); details: primary human lung fibroblasts
Summary of the method: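 Lung fibroblast culture; 24 h compound exposure; collagen III by ELISA; gain-of-signal fit vs DMSO baseline.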

[9] = read-out: Interleukin 17F (IL17F), IL17F (gene 112744); assay: BSK_BT_xIL17F: BioMAP Diversity Plus: BT Assay for Interleukin 17F (IL17F) Biomarker Activity (AID 2284243); details: primary human B cells with PBMC
Summary of the method: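 Secreted IL-17F, read on LumineX xMAP beads, was taken as the endpoint. Cultures combined human B cells and peripheral blood mononuclear cells, sampled 24 hours after dosing, with DMSO serving as negative control.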

[10] = read-out: Actin alpha 1 (ACTA1), ACTA1 (gene 58); assay: BSK_MyoF_ACTA1: BioMAP Diversity Plus: MyoF Assay for Actin alpha 1 (ACTA1) Biomarker Activity (AID 2284244); details: primary human lung fibroblasts
Summary of the method: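 Cells were exposed to chemical for 24 h before a-SMA levels were quantified by ELISA in human lung fibroblasts. Increases were fitted against DMSO as negative control; parallel SRB staining (0.1% after 10% TCA fixation, 560 nm) assessed cytotoxicity.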

[11] = read-out: Interleukin 2 (IL2), IL2 (gene 3558); assay: BSK_BT_xIL2: BioMAP Diversity Plus: BT Assay for Interleukin 2 (IL2) Biomarker Activity (AID 2284245); details: primary human B cells with PBMC
Summary of the method: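 The BT system combines human B cells with peripheral blood mononuclear cells. Twenty-four hours after chemical dosing, secreted IL-2 was measured with xMAP bead technology, and responses were analyzed as increases over DMSO controls.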

[12] = read-out: Secreted IgG (sIgG), gene 3500; assay: BSK_BT_sIgG: BioMAP Diversity Plus: BT Assay for Secreted IgG (sIgG) Biomarker Activity (AID 2284226); details: primary human B cells with PBMC
Summary of the method: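 Cells (B cells with peripheral blood mononuclear cells) are dosed, cultured 24 h, then supernatant IgG is measured by ELISA. DMSO serves as negative control; curves are fitted for signal increase.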

[13] = CCTE_Mundy_HCI_hNP1_Casp3_7: CCTE's Caspase-Glo 3/7 Assay in human neuroprogenitor cells for Apoptosis, Mundy Lab (AID 2284240)
Summary of the method: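 Apoptosis is scored by activated caspase-3/7 luminescence in WA09-derived neural progenitor cells, measured 26.5 h after chemical dosing. Values represent gain of signal relative to DMSO vehicle.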

[14] = CCTE_Mundy_HCI_hNP1_CellTiter: CCTE's Cell Titer-Glo 2 Assay in human neuroprogenitor cells for Viability, Mundy Lab (AID 2284241; active = hit-call score of the fitted dose curve at least 0.9, where 1 is the maximum)
Summary of the method: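 Human neural progenitor cells (hNP1, WA09-derived) were plated on poly-L-ornithine/laminin and grown 40 to 44 hours at 37 °C, 5% CO2 before chemical addition. Twenty-four hours later, ATP was measured by CellTiter-Glo luminescence; loss of signal versus DMSO indicates reduced viability.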

[15] = read-out: Basic fibroblast growth factor (bFGF), FGF2 (gene 2247); assay: BSK_MyoF_bFGF: BioMAP Diversity Plus: MyoF Assay for Basic fibroblast growth factor (bFGF) Biomarker Activity (AID 2284246); details: primary human lung fibroblasts
Summary of the method: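 Chemicals are added to human lung fibroblast cultures and incubated 24 h. bFGF is then measured by ELISA, while parallel cultures receive SRB staining for total protein as a cytotoxicity check. Data are fitted upward against DMSO.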

Measured: AC50

Tumor necrosis factor (Homo sapiens), sequence (P01375 whole entry, looked up): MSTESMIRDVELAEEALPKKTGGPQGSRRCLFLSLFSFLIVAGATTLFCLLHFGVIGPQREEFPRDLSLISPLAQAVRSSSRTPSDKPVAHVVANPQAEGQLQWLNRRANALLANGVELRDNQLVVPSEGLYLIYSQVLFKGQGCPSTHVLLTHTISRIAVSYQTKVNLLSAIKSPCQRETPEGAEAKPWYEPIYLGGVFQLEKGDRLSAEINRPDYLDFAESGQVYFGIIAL

COC(OC)(C(=O)c1ccccc1)c1ccccc1
not listed: [12] | [13] | [14] | [15]
inactive: all other assays above

COc1ccc(C(=O)/C(Br)=C\C(=O)O)cc1
active: [1] 27.6 µM and 25.4 µM | [2] 25.4 µM and 18.6 µM | [3] 20 µM | [4] 24.3 µM and 25.6 µM | [5] 31.3 µM and 29.5 µM | [6] 25.5 µM and 10.5 µM | [8] 20 µM | [9] 26.5 µM and 30.2 µM | [10] 28 µM and 30.3 µM | [11] 23.2 µM and 20 µM
inactive: [7] | [8]

C=C(C)C(=O)OCCCCCCCCCCCC
not listed: [1] | [12] | [13] | [14] | [15]
inactive: all other assays above

O=C(O)C(F)(F)C(F)(F)C(F)(F)C(F)(F)C(=O)O
active: [5] 2.64 µM
inactive: [12] | [2] | [3] | [4] | [5] | [6] | [7] | [8] | [13] | [14] | [9] | [10] | [11]

C=CC(=O)OCCCCCCCC(C)C
active: [12] 20 µM
not listed: [1] | [13] | [14] | [15]
inactive: all other assays above

CC=C(C)C=CC=C(C)C
inactive: [4] | [6] | [7] | [8] | [10]
active: [2] 26.9 µM | [3] 14.1 µM | [5] 27.7 µM | [9] 24.9 µM | [11] 28.5 µM

CCCCC1C(=O)N(c2ccccc2)N(c2ccccc2)C1=O
not listed: [11] | [12] | [13] | [14]
inactive: all other assays above

CCOC(=O)/C=C\C(=O)OCC
not listed: [1] | [13] | [14] | [15]
inactive: all other assays above

CC/C=C\CCOC(=O)c1ccccc1O
active: [12] 7.02 µM | [6] 34.2 µM | [7] 31.1 µM | [8] 36.1 µM | [9] 20 µM | [10] 30.7 µM | [15] 31.3 µM
inactive: [2] | [3] | [4] | [5] | [11]

CC(C)[N+](C)(CCOC(=O)C1c2ccccc2Oc2ccccc21)C(C)C
not listed: [1] | [12] | [13] | [14] | [15]
inactive: all other assays above

C=CC(=O)NC(C)(C)C
not listed: [1] | [12] | [13] | [14] | [15]
inactive: all other assays above

C=CC(=O)OCC(C)OCC(C)OCC(C)OC(=O)C=C (stereo not drawn)
active: [12] 3.06 µM | [2] 11.5 µM | [3] 5.07 µM | [4] 7.92 µM | [5] 10.3 µM | [6] 30.1 µM | [7] 30.4 µM | [8] 30.9 µM | [9] 7.15 µM | [10] 30.8 µM | [11] 9.17 µM
